About 83,000 compounds went through this panel and 20% of them were active in at least one assay; those are over-represented in the sample as a whole.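 Treatment: one concentration, 48 hours, 96-well format. Scoring: percent growth, with anything below 10 considered active.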 Active and inactive are the calls of the source.
Assays:
Experiment in all cases: NCI-60 one-dose screen, 48 h (100 = growth as untreated, 0 = no growth, -100 = all killed)
Settings in all cases: 10 µM unless noted
HCT-15 colon = test system: HCT-15 colon
HT29 colon = test system: HT29 colon
SNB-75 CNS = test system: SNB-75 CNS
SNB-19 CNS = test system: SNB-19 CNS
U251 CNS = test system: U251 CNS
PC-3 prostate = test system: PC-3 prostate
SK-MEL-5 melanoma = test system: SK-MEL-5 melanoma
UACC-62 melanoma = test system: UACC-62 melanoma
LOX IMVI melanoma = test system: LOX IMVI melanoma
SK-MEL-28 melanoma = test system: SK-MEL-28 melanoma

Measured: growth

CC1=C(C)C(=O)C(Nc2ccc(C)c(C)c2)=C(Br)C1=O
active: LOX IMVI melanoma -54.6%
inactive: HCT-15 colon 92.3% | HT29 colon 107% | SNB-75 CNS 73.2% | SNB-19 CNS 97.4% | U251 CNS 102% | PC-3 prostate 85% | SK-MEL-5 melanoma 89.1% | UACC-62 melanoma 96.4% | SK-MEL-28 melanoma 111%

CC1=C(C)C(=O)C(Nc2ccc(C)cc2)=C(Br)C1=O
inactive: HCT-15 colon 95.9% | HT29 colon 108% | SNB-75 CNS 89% | SNB-19 CNS 101% | U251 CNS 104% | PC-3 prostate 87.8% | SK-MEL-5 melanoma 94% | UACC-62 melanoma 92.2% | LOX IMVI melanoma 29.9% | SK-MEL-28 melanoma 112%

Cn1c(SCC(=O)c2ccco2)nc2ccccc2c1=O
inactive: HCT-15 colon 84.9% | HT29 colon 118% | SNB-75 CNS 86.2% | SNB-19 CNS 102% | U251 CNS 105% | PC-3 prostate 93.6% | SK-MEL-5 melanoma 98.1% | UACC-62 melanoma 87% | LOX IMVI melanoma 95.2% | SK-MEL-28 melanoma 108%

N#Cc1nc(-c2ccc(Cl)cc2)oc1N1CCC(S(=O)(=O)N2CCOCC2)CC1
inactive: HCT-15 colon 105% | HT29 colon 98% | SNB-75 CNS 94.2% | SNB-19 CNS 92.2% | U251 CNS 102% | PC-3 prostate 95.4% | SK-MEL-5 melanoma 98.1% | UACC-62 melanoma 94.1% | LOX IMVI melanoma 81.7% | SK-MEL-28 melanoma 101%

CN1CCN(Cc2ccc(NC(=O)c3cncc(C#Cc4cnc5ccc(N)nn45)c3)cc2C(F)(F)F)CC1
active: HT29 colon 5.96% | LOX IMVI melanoma -63%
inactive: HCT-15 colon 49.5% | SNB-75 CNS 57.7% | SNB-19 CNS 35% | U251 CNS 54.6% | PC-3 prostate 36.9% | SK-MEL-5 melanoma 60.8% | UACC-62 melanoma 70.8% | SK-MEL-28 melanoma 41.2%

Cc1ccc(CSC2=C(Cl)CN(c3ccc(Cl)cc3)C2=O)cc1
inactive: HCT-15 colon 99.2% | HT29 colon 116% | SNB-75 CNS 103% | SNB-19 CNS 93.5% | U251 CNS 101% | PC-3 prostate 107% | SK-MEL-5 melanoma 99.8% | UACC-62 melanoma 94.7% | LOX IMVI melanoma 33.9% | SK-MEL-28 melanoma 104%

CC[C@H](CC[C@@H](C)[C@H]1CC[C@H]2[C@@H]3CC(=O)C4=CC(=O)/C(=C/c5ccc([N+](=O)[O-])cc5)C[C@]4(C)[C@H]3CC[C@]12C)C(C)C
inactive: HCT-15 colon 96.9% | HT29 colon 104% | SNB-75 CNS 96.1% | SNB-19 CNS 102% | U251 CNS 100% | PC-3 prostate 94.8% | SK-MEL-5 melanoma 96.7% | UACC-62 melanoma 90.2% | LOX IMVI melanoma 107% | SK-MEL-28 melanoma 104%

Cc1ccc(C(=O)Nc2ccc(CNCCN3CCOCC3)c(C(F)(F)F)c2)cc1C#Cc1cnc2cccnn12
inactive: SNB-19 CNS 36.6% | PC-3 prostate 19.3% | UACC-62 melanoma 15.1%
active: HCT-15 colon 7.26% | HT29 colon 2.36% | SNB-75 CNS -18% | U251 CNS 6.06% | SK-MEL-5 melanoma -85.9% | LOX IMVI melanoma -85.6% | SK-MEL-28 melanoma -6.46%

CC1=C(C)C(=O)C(Nc2cccc(C(F)(F)F)c2)=C(Br)C1=O
inactive: HCT-15 colon 82.7% | HT29 colon 106% | SNB-75 CNS 62.2% | SNB-19 CNS 91.1% | U251 CNS 87.4% | PC-3 prostate 71% | SK-MEL-5 melanoma 81.3% | UACC-62 melanoma 80.8% | SK-MEL-28 melanoma 105%
active: LOX IMVI melanoma 6.64%

CNc1sc(S(=O)(=O)NC)nc1S(=O)(=O)c1ccc(C)cc1
inactive: HCT-15 colon 94.2% | HT29 colon 107% | SNB-75 CNS 88.3% | SNB-19 CNS 96% | U251 CNS 95.8% | PC-3 prostate 96.7% | SK-MEL-5 melanoma 98.4% | UACC-62 melanoma 91.3% | LOX IMVI melanoma 96.1% | SK-MEL-28 melanoma 102%

O=C(/C=C/c1cc(Cl)ccc1Cl)Nc1ncc(Cc2ccc(Cl)cc2)s1
active: HCT-15 colon 7.86% | HT29 colon -22.8% | SNB-75 CNS 0.161% | U251 CNS 2.48% | SK-MEL-5 melanoma 5.45% | LOX IMVI melanoma -37.3%
inactive: SNB-19 CNS 19.1% | PC-3 prostate 27.3% | UACC-62 melanoma 29.1% | SK-MEL-28 melanoma 52.6%

O=C1Nc2ccccc2/C1=N\c1nnc(-c2ccccc2)o1
inactive: HCT-15 colon 87.2% | HT29 colon 99.2% | SNB-75 CNS 59.9% | SNB-19 CNS 91.5% | U251 CNS 97.8% | PC-3 prostate 79% | SK-MEL-5 melanoma 94.3% | UACC-62 melanoma 79.7% | LOX IMVI melanoma 102% | SK-MEL-28 melanoma 106%

From PubChem BioAssay (NCI)
